Assay results taken from PubChem BioAssay AID2603 (Johns Hopkins Ion Channel Center, 2010).
Entries with a potency or affinity are not part of this list.

Target: Potassium voltage-gated channel subfamily KQT member 2 (Rattus norvegicus) (UniProt O88943)
Assay: potentiation of rat KCNQ2 current – cell-based, automated electrophysiology, mechanism study for KCNQ2 potentiator project, dose response (AID 2603)
Details: KCNQ2-CHO cells, automated patch clamp current potentiation; at 30 µM (top of the series)

Potassium voltage-gated channel subfamily KQT member 2 (Rattus norvegicus), sequence (O88943 whole entry, looked up): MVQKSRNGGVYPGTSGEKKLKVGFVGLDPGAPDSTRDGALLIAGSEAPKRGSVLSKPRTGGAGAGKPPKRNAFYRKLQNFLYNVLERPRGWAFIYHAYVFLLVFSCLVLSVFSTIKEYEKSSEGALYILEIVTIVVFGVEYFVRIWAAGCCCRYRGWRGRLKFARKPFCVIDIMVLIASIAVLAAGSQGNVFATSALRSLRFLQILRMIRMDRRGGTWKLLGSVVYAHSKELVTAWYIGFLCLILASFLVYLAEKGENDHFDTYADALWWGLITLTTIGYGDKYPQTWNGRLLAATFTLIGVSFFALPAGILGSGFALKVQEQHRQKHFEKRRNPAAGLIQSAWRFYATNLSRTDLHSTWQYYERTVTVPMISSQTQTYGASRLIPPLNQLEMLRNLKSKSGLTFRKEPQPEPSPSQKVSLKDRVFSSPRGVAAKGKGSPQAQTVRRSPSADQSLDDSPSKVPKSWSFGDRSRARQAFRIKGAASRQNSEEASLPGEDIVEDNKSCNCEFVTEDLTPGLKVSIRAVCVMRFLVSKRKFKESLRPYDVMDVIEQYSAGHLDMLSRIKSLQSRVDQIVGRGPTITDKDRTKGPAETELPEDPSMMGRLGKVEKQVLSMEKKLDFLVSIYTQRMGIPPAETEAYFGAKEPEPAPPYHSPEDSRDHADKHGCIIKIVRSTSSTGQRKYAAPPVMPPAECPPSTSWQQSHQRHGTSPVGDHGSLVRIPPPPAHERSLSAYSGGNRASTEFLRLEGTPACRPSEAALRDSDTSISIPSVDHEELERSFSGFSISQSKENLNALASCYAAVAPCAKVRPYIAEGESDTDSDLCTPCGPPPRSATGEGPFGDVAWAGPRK

Compound `O=c1[nH]sc2cc(F)ccc12` has a potentiation of 102.
